Hits are enriched below; roughly 2.8% of the tested compounds scored in any of these assays.
POLK inh – qHTS for Inhibitors of Polymerase Kappa | DNA polymerase kappa (Homo sapiens), Q9UBT6 | purified Pol kappa, fluorescent DNA synthesis assay, 10 min | Potency, µM (top dose mostly 107 µM), for the others: at the highest dose activity, negative = inhibition, hits mostly inhibitors | 400,000 compounds, 0.53% hits | AID 588579, 2011; further: potency means the concentration at half of the fitted maximal effect; on the % scale 0 is the no-effect control and ±100 the full control effect
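Kinetic fluorescence readout at 0 and 10 min followed reaction start with substrate at 50 nM final. Beforehand, enzyme (10 nM Pol kappa) stood 15 min with compound at room temperature; buffer-only wells were negative controls.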
POLH inh – qHTS for Inhibitors of Polymerase Eta; recombinant Pol eta, fluorescent DNA replication assay; DNA polymerase eta (Homo sapiens), Q9Y253; AID 588591, 2011; 390,000 compounds, 1.2% hits; Potency, µM (titrated, usually from 114 µM), for inactives: at the highest dose activity change, negative = inhibition, actives largely listed as inhibitors; further: potency means the concentration at half of the fitted maximal effect; on the % scale 0 is the no-effect control and ±100 the full control effect
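Pol eta (10 nM) was preincubated with compounds for 15 min at room temperature, after which fluorescent replication substrate (50 nM final) was added to start the reaction. Fluorescence was read kinetically at 0 and 10 min.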
WRN inhibitor – qHTS for Inhibitors of WRN Helicase | WRN helicase unwinding, fluorescent forked duplex, kinetic | 360,000 compounds, 0.46% hits | Potency, µM (titrated, usually from 114 µM), for inactives: at the top dose activity change, negative = inhibition, hits mostly inhibitors | AID 651768, 2012; further: potency means the concentration at half of the fitted maximal effect; on the % scale 0 is the no-effect control and ±100 the full control effect; nearly all actives have a fitted effect of over 55% in size
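Kinetic fluorescence helicase assay: unwinding of a quenched forked DNA duplex (100 nM final) with 2 mM ATP final raises red fluorescence (525/598 nm). Compounds sat 15 min at room temperature with 20 nM WRN beforehand.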
PI5P4Ka inh – qHTS for Inhibitors of phosphatidylinositol 5-phosphate 4-kinase (PI5P4K); 330,000 compounds, 1.2% hits; AID 652105, 2013; PI5P4Kalpha enzyme, ADP-Glo luminescence, 60 min; active compounds read low; max response, %; active means max response of -50% or lower; inconclusive means between -30% and -50%; inactive means -30% or higher; further: value at the top dose of about 77 µM; on the % scale 0 is the no-effect control and ±100 the full control effect
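Quantitative HTS of the MLSMR library against PI5P4Kalpha with substrate. ATP added last at 5 microM final; room temperature, 60 minutes. Remaining ATP depleted, ADP converted and read as luminescence.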
Pol beta inh – qHTS Assay for Inhibitors of DNA Polymerase Beta | 340,000 compounds, 1.3% hits | AID 485314, 2010 | Potency, µM (highest dose often 114 µM), for inactives: at the top dose activity change, negative = inhibition, hits mostly inhibitors | Pol beta primer extension/strand displacement, fluorescence kinetic | P06746; further: potency means the concentration at half of the fitted maximal effect; on the % scale 0 is the no-effect control and ±100 the full control effect
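Curves were derived by four-parameter Hill fits of normalized qHTS data. The kinetic fluorescent primer-extension read was taken at 0 and 10 min after 50 nM substrate, following a 15 min room-temperature preincubation of 10 nM enzyme with compounds.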
Pol iota inh – qHTS for Inhibitors of Polymerase Iota | DNA polymerase iota (Homo sapiens), Q9UNA4 | Pol iota fluorescent replication assay, 10 min | Potency, µM (top dose mostly 115 µM), for the others: at the highest dose activity, negative = inhibition, most hits filed as inhibitors | 390,000 compounds, 1% hits | AID 588590, 2011; further: potency means the concentration at half of the fitted maximal effect
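Pol iota at 10 nM preincubated 15 min with compounds at room temperature; reaction started with fluorescent substrate, 50 nM final. Fluorescence read kinetically at 0 and 10 min; buffer-only wells as negative control.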
PGK validate – qHTS for inhibitors of Phosphogylcerate Kinase: Hit Validation Screen; shares compounds with POLK inh; TbPGK coupled GAPDH assay, Kinase-Glo luminescence; Potency, µM (highest dose often 57.5 µM), for inactives: top-dose activity change, negative = inhibition, usual class: inhibitors; 500 compounds, 79% hits; further: potency means the concentration at half of the fitted maximal effect; on the % scale 0 is the no-effect control and ±100 the full control effect; nearly all actives have a fitted effect of over 65% in size
Target sequence (P07378 whole entry, looked up): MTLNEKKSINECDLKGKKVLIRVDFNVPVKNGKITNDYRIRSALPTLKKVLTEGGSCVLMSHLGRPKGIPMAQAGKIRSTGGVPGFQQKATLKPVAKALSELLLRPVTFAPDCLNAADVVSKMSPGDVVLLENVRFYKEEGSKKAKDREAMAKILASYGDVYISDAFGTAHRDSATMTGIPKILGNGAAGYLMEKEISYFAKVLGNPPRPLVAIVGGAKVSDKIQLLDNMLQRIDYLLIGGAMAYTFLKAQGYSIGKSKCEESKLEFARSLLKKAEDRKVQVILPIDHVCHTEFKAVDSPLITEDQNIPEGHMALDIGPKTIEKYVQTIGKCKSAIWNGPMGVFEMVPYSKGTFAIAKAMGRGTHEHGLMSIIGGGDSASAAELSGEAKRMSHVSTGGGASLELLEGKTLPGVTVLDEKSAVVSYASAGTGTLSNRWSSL
Pol iota confirm – qHTS for Inhibitors of Polymerase Iota: Confirmatory Assay for Cherry-picked Compounds. shares compounds with POLK inh. Pol iota primer extension, TAMRA/BHQ fluorescence. Potency, µM, usual class: inhibitors. 1,500 compounds, 77% hits. AID 720496, 2013; further: potency means the concentration at half of the fitted maximal effect
An asterisk follows results filed as active; ? = inconclusive; . = no result given; [ ] = dose if it differs, or a comment. Unless noted, the call rests on the fitted dose curve; in most records, active means well fitted curve in the direction sought with a large enough effect; inconclusive means small, poorly fitted or top-dose-only effect, or another doubt; inactive means no such curve, though single readings can be large; an effect the other way counts as inactive or inconclusive.

SMILES	POLK inh	POLH inh	WRN inhibitor	PI5P4Ka inh	Pol beta inh	Pol iota inh	Pol iota confirm	others
Nc1ccccc1N=c1ssnc1Cl	-1%	-22%	-3%	?	-5%	?	.
COc1ccc(NC(=O)Cn2c(=O)oc3cc(S(=O)(=O)N4CCCCCC4)ccc32)cc1OC	-3%[60.1 µM]	-12%	.	.	8%	0%	.
O=c1nc2c(O)cccn2c2c1c(=O)[nH]c1ccccc12	?	?	?	-58*	?	?	42*
O=C(/C=C/c1ccco1)N1CCc2ccccc21	0%	-7%	-2%	?	?	-27%	.	PGK validate=16µM*
Cc1cccc(/C(N)=N/OC(=O)c2ccc3c(c2)OCO3)c1	-13%	-10%	0%	?	-2%	-15%	.	PGK validate=10µM*
CCn1cc(C(=O)O)c(=O)c2cc(F)c(N3CCN(S(=O)(=O)c4ccc(NC(=O)OC)cc4)CC3)cc21	2%	?	?	-6	?	17%	34*
COc1ccc(/C=C/c2nc3ccccc3n2C)cc1	-14%	-1%	-3%	-62*	0%	139%	.	PGK validate=4.1µM*
COc1ccc(OC)c(/C(C)=N/Nc2ccc(C(=O)O)cc2)c1	-1%	-19%	-3%	1	?	5%	.
COc1ccc(C(=O)O/N=C(\N)c2ccc(Br)cc2)cc1	-5%	-8%	-2%	1	-2%	95%	.
CCOc1ccc(-c2nc(SCC(=O)Nc3cc(F)ccc3F)n3[nH]c(=O)cc3n2)cc1	15%	-6%	.	.	4.5µM*	0%	.	PGK validate=5.8µM*
Cc1ccc(C(=O)O/N=C(\N)c2nonc2N)cc1	-1%	-20%	4%	-9	1%	142%	.	PGK validate=23µM*
CCN(CC)c1ccc2nc3ccccc3[n+](CC)c2c1	-35%	?	?	?	?	?	.	PGK validate=33µM*
CC(C)c1ccc(S(=O)(=O)c2nnn3c2nc(NCCc2ccccc2)c2sccc23)cc1	-16%	-18%	.	.	2%	13%	.
CC1OC(Oc2c(-c3cc(O)c(O)c(O)c3)oc3cc(O)cc(O)c3c2=O)C(O)C(O)C1O (stereo not drawn)	50µM*	?	-3%[11.6 µM]	?	14µM*	?	?
O=C(N/N=C/c1ccc(-c2cccc([N+](=O)[O-])c2)o1)c1cccs1	0%	-19%	11%[57.1 µM]	-7	19%	119%	.
COc1ccc(N2CC(NC(=O)c3ccc4c(c3)OCO4)CC2=O)cc1OC (stereo not drawn)	-7%[60.1 µM]	-8%	.	.	-2%	44%	.
Cc1ccnc(NC(=O)c2ccc3c(c2)OCO3)c1	-10%	-2%	9%	-25	3%	140%	.	PGK validate=21µM*
C[C@@H]1[C@H](c2ccccc2)OCCS(=O)(=O)N1Cc1cccc(Cl)c1	7%	.	.	.	.	16%	.
C#Cc1ccc([C@@H]2C=C(C(=O)NC3CC3)O[C@H](OCCCCO)C2)cc1	-9%	-19%	2%	-5	14%	-8%	.

Source: PubChem (National Center for Advancing Translational Sciences (NCATS))
